Inconclusive results are not listed. A call without a number means that no potency is given here. Activity calls are given as the source filed them. Calls follow the shape of the dose curve; as a rule, active = well fitted curve in the direction sought with a large enough effect; inconclusive = small, poorly fitted or top-dose-only effect, or another doubt; inactive = no such curve, though single readings can be large or run the other way.
Each compound was assayed against Metallo-beta-lactamase type 2 (Klebsiella pneumoniae) (UniProt C7C422) (assay: qHTS to identify inhibitors of the New Delhi Metallo-beta-lactamase (NDM): assay validation screen against the NCATS LOPAC Collection (AID 1794843)). Conditions: NDM-1 enzyme, nitrocefin hydrolysis, absorbance 485 nm; series mostly up to 38.4 µM.
Metallo-beta-lactamase type 2 (Klebsiella pneumoniae), sequence (C7C422 whole entry, looked up): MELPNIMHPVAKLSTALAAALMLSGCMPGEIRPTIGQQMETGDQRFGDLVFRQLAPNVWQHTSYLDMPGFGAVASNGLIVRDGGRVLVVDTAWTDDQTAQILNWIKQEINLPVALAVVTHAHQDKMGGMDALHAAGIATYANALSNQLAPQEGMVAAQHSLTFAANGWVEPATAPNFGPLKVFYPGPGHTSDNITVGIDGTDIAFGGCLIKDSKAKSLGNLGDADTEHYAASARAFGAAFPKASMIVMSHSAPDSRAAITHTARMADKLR
Summary of the method: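 Absorbance at 485 nm from nitrocefin turnover (50 uM solution added), read at plateau, gives the read-out. Compounds in DMSO were incubated first with 2 nM final NDM-1 in pH 7.0 HEPES buffer containing 1 uM ZnSO4 and 0.01% Tween20.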
For `N[C@H](C(=O)O)[C@H]1C[C@@H]1C(=O)O`, the Potency was “inactive”. For `CCc1ccc2c(-c3cccc(Cl)c3)nc(=O)n(CC)c2n1`, the Potency was “inactive”. With `N=C(N)SCCN` the Potency was “inactive”. With `CCC(=O)N1CCN(C(=O)c2ccccc2)CC1` the Potency was “inactive”. `NC(=Nc1ccccc1)NC(=O)c1nc(Cl)c(N)nc1N` was tested, and the Potency was “inactive”. `NCCCNCCCCNCCCN` was tested, and the Potency was “inactive”. `O=c1cc(-c2ccccc2F)[nH]c2cc3c(cc12)OCO3` was tested, and the Potency was “inactive”. With `Cn1cc(C(F)(F)F)nc1-c1ccc(OCC(O)CNCCOc2ccc(O)c(C(N)=O)c2)cc1` (stereo not given) the Potency was “inactive”. With `NCCCCN` the Potency was “inactive”. With `Nc1ncnc2c1ncn2C1CCCO1` (stereo not given) the Potency was “inactive”. `NC1(C(=O)O)CCCCC1` was tested, and the Potency was “inactive”. In the case of `c1ccc2c(c1)CCC[C@H]2Nc1nc2ccccc2[nH]1`, the Potency is reported as “inactive”. `Nc1ccc(-c2ccc3ccccc3n2)cc1` was tested, and the Potency was “inactive”. For `Nc1nc2[nH]c(=O)cnc2c(=O)[nH]1`, the Potency was “inactive”. In the case of `O=C(O)C1=CCCN(CCON=C(c2ccccc2)c2ccccc2)C1`, the Potency is reported as “inactive”.

From PubChem BioAssay (NCATS)
